Assay outcomes deposited in PubChem by National Center for Advancing Translational Sciences (NCATS).
TrxR1 substrate – substrates of rat thioredoxin reductase 1; O89049; 390,000 compounds, 0.01% hits; Potency, µM (series often up to 114 µM), inactives show top-dose activity change, negative = substrate turnover; purified TrxR1 substrate turnover, NADPH consumption readout; AID 588456; note: potency is the fitted concentration of half-maximal effect; % is set by controls: 0 for no effect and ±100 for the full control effect; nearly all actives have a fitted effect of over 50% in size
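Rat TrxR1, dispensed at 90 nM, was prereduced with 400 uM NADPH (final) for 5 min at ~22 deg C, then incubated with compound 15 min before 400 uM selenite. A first-read NADPH fluorescence drop versus no-compound background flagged substrates.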
Eya2 phos inh – Eya2 (human) phosphatase inhibition. O00167. recombinant Eya2, OMFP fluorescence dephosphorylation (OMFP is methylfluorescein phosphate). Potency, µM (highest dose often 76.9 µM), for inactives: at the highest dose activity, negative = inhibition, most hits filed as inhibitors. 330,000 compounds, 0.006% hits; note: potency is the fitted concentration of half-maximal effect; % is set by controls: 0 for no effect and ±100 for the full control effect
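Eya2 protein (added as 0.2 uM solution) was preincubated with compound for 10 min at ambient temperature in 50 mM HEPES pH 7.5, 50 mM NaCl, 5 uM MgCl2, 0.05% BSA, 1 mM DTT. OMFP (added at 50 uM) then reacted 10 min; fluorescence read at 485/525 nm.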
RGS4 inh – inhibitors of human regulator of G protein signaling 4. Transcreener GDP fluorescence polarization, RGS4-accelerated GTP hydrolysis. Potency, µM (titrated, usually from 114 µM), for the others: at the highest dose activity change, negative = inhibition, most hits filed as inhibitors. AID 504845. 390,000 compounds, 0.039% hits; note: potency is the fitted concentration of half-maximal effect; % is set by controls: 0 for no effect and ±100 for the full control effect; nearly all actives have a fitted effect of over 75% in size
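MLSMR compounds (23 nl, pin-transferred) preincubated 10 min at room temperature with a 500nM (2x) first reagent, then RGS4 at 900nM (2x) plus Transcreener GDP mix added; fluorescence polarization (620/688 nm) read before and after 90 min at 30 °C.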
USP2a block – inhibitors of human ubiquitin-specific protease USP2a; 330,000 compounds, 0.01% hits; O75604; USP2 core, Ub-CHOP2 coupled fluorogenic reporter, 485/531; Potency, µM (top dose mostly 38.3 µM), inactives show top-dose activity change, negative = inhibition, usual class: inhibitors; AID 463254;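 note: potency is the fitted concentration of half-maximal effect; plate controls were DMSO wells for no effect and full inhibition by NEM control for full effect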
Target sequence (O75604 whole entry, looked up): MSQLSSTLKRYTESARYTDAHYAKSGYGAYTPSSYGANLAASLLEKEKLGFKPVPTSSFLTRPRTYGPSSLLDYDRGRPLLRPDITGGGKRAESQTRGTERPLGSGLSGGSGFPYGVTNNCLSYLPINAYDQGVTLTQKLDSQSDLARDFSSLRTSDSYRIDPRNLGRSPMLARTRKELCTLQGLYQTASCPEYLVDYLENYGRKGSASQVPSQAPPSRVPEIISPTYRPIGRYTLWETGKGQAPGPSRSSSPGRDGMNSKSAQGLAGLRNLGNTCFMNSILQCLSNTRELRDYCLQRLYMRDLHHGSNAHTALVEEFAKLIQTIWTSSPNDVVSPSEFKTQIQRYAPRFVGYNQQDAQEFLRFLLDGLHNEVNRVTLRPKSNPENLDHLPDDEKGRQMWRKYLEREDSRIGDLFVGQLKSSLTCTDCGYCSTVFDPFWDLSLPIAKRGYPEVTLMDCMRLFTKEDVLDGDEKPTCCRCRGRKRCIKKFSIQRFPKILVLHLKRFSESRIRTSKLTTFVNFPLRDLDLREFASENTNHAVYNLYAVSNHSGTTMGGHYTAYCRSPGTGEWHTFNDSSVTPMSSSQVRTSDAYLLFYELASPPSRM
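Deubiquitinase activity read as fluorescence (485/531 nm) after Ub-CHOP2 cleavage activates the enterokinase reporter on its substrate; USP2 core 10nM, Ub-CHOP2 and substrate 25nM each, 30min compound preincubation then 60min RT; data normalized to NEM, curves fitted.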
GALK inhibitor – galactokinase (human) inhibition; 270,000 compounds, 0.007% hits; Potency, µM (highest dose often 57.5 µM), for inactives: at the top dose activity change, negative = inhibition, hits mostly inhibitors; P51570; Purified GALK, Kinase-Glo residual ATP luminescence; note: potency is the fitted concentration of half-maximal effect; % is set by controls: 0 for no effect and ±100 for the full control effect
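Luminescence from leftover ATP (Ultra-Glo luciferase/luciferin) served as read-out after a 1 h room-temperature reaction of 5 nM GALK with 35 uM ATP and 100 uM galactose.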
TrxR1 inh-1 – blocks rat thioredoxin reductase 1; 390,000 compounds, 1% hits; O89049; recombinant rTrxR1, NADPH fluorescence consumption, selenite substrate; Potency, µM (highest dose often 114 µM), inactives show at the highest dose activity change, negative = inhibition, hits mostly inhibitors; note: potency is the fitted concentration of half-maximal effect; % is set by controls: 0 for no effect and ±100 for the full control effect; nearly all actives have a fitted effect of over 65% in size
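Rat TrxR1 (90 nM in the dispensed reagent) was pre-reduced with 400 uM NADPH for 5 min at room temperature, then incubated with compound for 15 min. After 400 uM selenite was added, NADPH fluorescence (Ex 340/Em 450 nm) was followed for 8 min.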
GR inh – inhibits human glutathione reductase in TrxR1 counterassay; 55 tested, under 10 active; activity change, negative = inhibition, % at 57.1 µM; shares compounds with TrxR1 inh-1; purified GR, DTNB reduction absorbance 405 nm kinetic
TrxR1 inh-2 – rat TrxR1 inhibition, primary screen retest. AID 652023. recombinant TrxR1, NADPH fluorescence consumption, selenite substrate. 55 compounds, 50% hits. shares compounds with TrxR1 inh-1. Potency, µM, usual class: inhibitors
TrxR1 insulin – TrxR1 inhibitors: insulin reduction mechanism-of-action test; shares compounds with TrxR1 inh-1; TrxR1 Trx-coupled insulin reduction, NADPH absorbance 340 nm; Potency, µM; 55 compounds, 20% hits; AID 652037;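 active = compounds with a measured potency under 100 micromolar; inconclusive = filed, but no rule given; inactive = potency at or above that, or unmeasurable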
TrxR1 inh-3 – rat thioredoxin reductase 1 inhibition, DTNB assay; purified TrxR1, DTNB reduction, A412; 55 compounds, 90% hits; Potency, µM; shares compounds with TrxR1 inh-1;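 active = a half-inhibiting concentration could be measured and was below 100 µM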
Numbers without * were called inactive; i = inactive; ? = inconclusive; nt = no result given; [ ] = remark or other dose. Sampled rows, rich in hits. Any-hit rate of the full collection: about 1%. Unless noted, calls come from the whole dose curve; as a rule, active = well fitted curve in the direction sought with a large enough effect; inconclusive = small, poorly fitted or top-dose-only effect, or another doubt; inactive = no such curve, though single readings can be large; an effect the other way counts as inactive or inconclusive.

SMILES	TrxR1 substrate	Eya2 phos inh	RGS4 inh	USP2a block	GALK inhibitor	TrxR1 inh-1	GR inh	TrxR1 inh-2	TrxR1 insulin	TrxR1 inh-3
CCOC(=O)c1c(C)oc2c1c(CN1CCN(CCO)CC1)c(O)c1ccccc12	5.7%[57.1 µM]	9.9%	?	-1.5%	0.3%	1.12µM*	-20.5	0.299*	i	0.771µM*
CCOC(=O)c1c(C)oc2c1c(CN1CCN(C(=O)OCC)CC1)c(O)c1ccccc12	3.6%	-3.8%	?	0.4%	-0.5%	1.58µM*	-22.8	?	i	0.332µM*
O=C(COc1ccccc1C(=O)Nc1ccccc1)Nc1ccccc1F	-2.5%	nt	nt	nt	nt	-7.6%	nt	nt	nt	nt
c1ccc(-c2ccc3[nH]ccc3c2)cc1	9.7%[57.1 µM]	-3.3%	19.9%	3.3%	nt	19.6%[57.1 µM]	nt	nt	nt	nt
CN(C)c1ccc(/C=C/c2ccnc3ccccc23)cc1Cl	-0.9%	nt	nt	nt	nt	2.6%	nt	nt	nt	nt
O=C(COc1ccccc1C(=O)Nc1ccccc1)Nc1ccccc1Cl	-5.4%	nt	nt	nt	nt	1.6%	nt	nt	nt	nt
CCCn1c(N)c(C(c2ccc(OC)cc2)N2CCN(c3ccccc3)CC2)c(=O)[nH]c1=O (stereo not drawn)	8.2%[57.1 µM]	15.5%	4.9%	5.6%	-0.9%	10µM*	1.2	?	i	0.173µM*
COc1cc(Br)c(CC(=O)NO)cc1OC	3.0%	nt	nt	nt	nt	10.7%	nt	nt	nt	nt
CC(C)OC(=O)c1cn(-c2ccccc2)nc1-c1ccco1	8.0%	-7.6%	?	2.9%	-2.0%	5.01µM*	-12.7	?	i	2.48µM*
COc1ccc(C(=O)N=c2nc(-c3ccccc3)n(-c3ccccc3)s2)cc1	8.3%[0.0914 µM]	nt	24.8%	nt	nt	9.8%	nt	nt	nt	nt
Cn1nnnc1SCCNCc1ccc(OCc2ccccc2Cl)cc1	-8.2%	nt	24.8%	nt	nt	-5.2%	nt	nt	nt	nt
Cc1cc2nc(Sc3c([N+](=O)[O-])nc(C)n3Cc3ccccc3)[nH]c2cc1C	-8.0%	-6.8%	-23.8%	-0.4%	-2.9%	7.08µM*	-11.2	2.99*	32µM*	0.013µM*
COC(=O)c1ccc(C2c3c(oc4ccccc4c3=O)C(=O)N2CCCN2CCOCC2)cc1 (stereo not drawn)	7.2%[57.1 µM]	-10.9%	?	0.4%	1.6%	10µM*	-8.4	?	i	1.16µM*
COCC(=O)Nc1nc2n(n1)C(c1ccccc1Cl)CC(c1ccc(OC)cc1)N2 (stereo not drawn)	49.0%	11.4%	3.3%	-1.4%	0.4%	?	nt	nt	nt	nt
